# The whole screen tested about 48,000 compounds, of which about 13,000 (27%) showed an effect of 50% or more. The list shows a part of the results.
# Test system: Wolbachia pipientis
# Assay: Anti-Wolbachia Cell-Based Screen
# Type: functional
# Set-up: scale not given: in the data most compounds retested in dose-response had high values
# Settings: 5 µM
row,Structure (SMILES),Percent Effect
1,Nc1cc(-c2cccc3ccnn23)ccn1,-7.377%
2,COC(=O)[C@@H]1C[C@@H](NC(=O)CN2C(=O)N(C)Cc3ccccc32)CN1C,-9.28%
3,Cc1c[nH]c(CN2CC[C@@]3(O)CCN(C(=O)C4CCC4)C[C@H]3C2)n1,3.285%
4,CCn1nc2c(cc1=O)CN(CC(=O)Nc1nncs1)CC2,94.86%
5,CCc1nnc2n1CCN(C(=O)COCCc1ccccc1)C2,-3.602%
6,CCN(CC)C(=O)CCNC(=O)N(C)Cc1ccc(SC)c(OC)c1,28.83%
7,Cc1ncc(CNCC(=O)NC2CCCCC2)n1-c1ccccc1,-6.194%
8,CC(C)c1nc(CN(C)C2CCCN(c3cccnn3)C2)no1 (stereo not given),109.3%
9,CNC(=O)[C@@H]1C[C@H](N)CN1S(=O)(=O)c1cc(Cl)cc(Cl)c1O,-28.57%
10,COc1ccc(CNC(=O)c2nn(C)c3c2CS(=O)(=O)CC3)cc1OC,-2.523%
11,COc1ccc(S(=O)(=O)NCCC(O)c2cccs2)c(C)c1 (stereo not given),-2.091%
12,Nc1nc(NCCc2[nH]nc3c2CCCC3)cc(N2CCOCC2)n1,-17.88%
13,CC(C)(C)CC(=O)N1CCCC2(CC(C(=O)Nc3ccccc3)=NO2)C1 (stereo not given),98.19%
14,CC[C@H](C)Cn1nc(C2CCNCC2)n(Cc2ccccc2)c1=O,-2.943%
15,CCOC(=O)N1CCN(Cc2ccc(OCc3nccn3C)cc2)CC1,3.799%
16,Cc1cccc(CN2C[C@@H]3COC[C@]3(CNC(=O)C3CC3)C2)c1.O=C(O)C(F)(F)F,102.9%
17,O=C(c1ccc(F)cc1)N1C[C@@H]2CN(c3ncccn3)C[C@@H]2C1,2.652%
18,COc1cccc(C(=O)N(C)Cc2ncc(C)c(OC)c2C)c1OC,-3.642%
19,Cc1[nH]c2c(F)cccc2c1CC(=O)NCCCc1csc(N)n1,-2.894%
20,CCc1nc(C2CCCN2C(=O)c2ccc(=O)n(CC)n2)no1 (stereo not given),-10.47%
21,O=C(N1CCCC1)N1CCC2(CC(=O)N(c3ccc4c(c3)OCO4)C2)C1 (stereo not given),-19.45%
22,COc1ccc(CCC(=O)N(C)CCN2CCOCC2)cc1OC,6.913%
23,CC(C)N1CCOCC2(CCCN(C(=O)c3cncn3C)C2)C1.O=C(O)C(F)(F)F (stereo not given),-5.769%
24,CN(C)C(=O)CN1CCC2(COCc3cnc(-c4cccnc4)nc32)C1.O=C(O)C(F)(F)F.O=C(O)C(F)(F)F (stereo not given),108.5%
25,Cn1cc(NC(=O)NC2CCCN(c3ccccc3Cl)C2=O)cn1 (stereo not given),-13.39%
26,CCCS(=O)(=O)N1C[C@@H](Oc2ncccc2F)[C@H]2OCCC[C@H]21.O=C(O)C(F)(F)F,117.2%
27,O=C(O)C(F)(F)F.O=C(O)C(F)(F)F.c1cncc(OCC2CN(Cc3nccs3)Cc3nccn3C2)c1 (stereo not given),104%
28,Cc1n[nH]c(C)c1CCNC(=O)Nc1ccc(S(C)(=O)=O)cc1,3.499%
29,CN(CC(N)=O)C(=O)c1cnc(-c2ccc(Cl)s2)s1,2.419%
30,CCOCC1COCCC12CCN(C(=O)C1=CCCC1)CC2 (stereo not given),-18.23%
